In all, about 330,000 compounds went through this assay and about 4,600 (1.4%) were called active.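 How the source made its calls: active means inhibition of 40% or more at the single tested concentration; inactive means the rest.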 The sample as a whole holds a higher share of actives than the screen did.

The text below walks through data of PubChem BioAssay AID463195 (Sanford-Burnham Center for Chemical Genomics, 2010).

A short description of the assay: growth inhibitors of isogenic TIM10 control yeast, primary screen, counter-screen for tim10-1 yeast inhibitor project, luminescence, uHTS (AID 463195).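 Further: wild-type TIM10 isogenic control strain grown at permissive 25 °C; 0% = DMSO yeast wells and 100% = minimal medium wells without yeast.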 The following applies: S. cerevisiae TIM10 strain growth, BacTiter-Glo luminescence, 24 h; at 10 µM; stronger effect = higher value. For orientation: A counterscreen serves to expose hits that act by an unwanted route or on another target.
For orientation: inhibition means the drop in the measured response relative to a control, in per cent. On to `COc1ccc(Cc2nnc(N/N=C/c3ccccc3O)[nH]c2=O)cc1OC`, for which the inhibition is 9.37% (inactive). With `COCCn1c(CN2CCC(Cc3ccccc3)CC2)nc2c1c(=O)n(C)c(=O)n2C`, the inhibition was -0.058% (inactive). Consider `COc1ccc(N2CCN(C(=O)CCSCc3ccccc3F)CC2)cc1`, for which the inhibition is 27.5% (inactive). Turning to `COc1ccc(-c2cc(C)nc3nc(N)nn23)cc1`, the inhibition is 9.96% (inactive). `Cc1ccc(C)c(NC(=O)C2Cc3ccccc3CN2C(=O)OCc2ccccc2)c1` (stereo not given): the inhibition is 27.9% (inactive). In the case of `COC(=O)c1ccc(OC(=O)c2nn(C)cc2Cl)c(OC)c1` it was 8.9% (inactive); in that of `CCOC(=O)N1CCC(N2Cc3cccc(C(=O)Nc4c(C)cccc4CC)c3C2=O)CC1`, 15.7% (inactive). The same measure for `CCc1cccc(NC(=O)C2CCCN(S(=O)(=O)c3ccc4[nH]c(=O)ccc4c3)C2)c1` (stereo not given): -4.86% (inactive); for `O=C(Nc1ccc(C(F)(F)F)cc1)c1cccc(-n2cnnn2)c1`: 93% (active). In the case of `CCn1c(C)cc(=O)cc1-c1ccc(Cl)cc1` it was -2.03% (inactive); in that of `CN(Cc1nc(-c2cnccn2)no1)Cc1n[nH]c2c1CCCCC2`, 4.12% (inactive); in that of `CC(=O)c1ccc(N2CCN(C(=O)c3ccc(Cl)c(S(=O)(=O)NC4CC4)c3)CC2)c(F)c1`, -5.83% (inactive). As to `CCOC(=O)C(=CNc1cccc(C)n1)C(=O)OCC`, the inhibition is -4.77% (inactive). The same measure for `Cc1cc(N)n2nc(-c3ccc(C(C)(C)C)cc3)cc2n1`: 45.3% (active); for `O=C(c1ccc(-n2cnnn2)cc1)N1CCN(C(c2ccccc2)c2ccccc2)CC1`: 2.74% (inactive); for `COCCNC(=O)COc1ccc(N(C)S(=O)(=O)c2ccc3ccccc3c2)cc1`: 20.2% (inactive). `N#C/C(=C\c1cccnc1)C(=O)Nc1ccc(SC(F)F)cc1`: the inhibition is 45.6% (active). In the case of `COc1ccc(NC(=O)C2COc3ccccc3O2)cc1` (stereo not given) it was -1.21% (inactive); in that of `COc1ccc(-c2cc(-c3ccc(N)cc3)nc(N)c2C#N)cc1OC`, 41% (active).

Consider `COc1ccc(-c2cn3ccc(C)cc3n2)cc1`, for which the inhibition was 30.2% (inactive).

Regarding `COc1ccc(-c2c(C)cc3oc(=O)cc(-c4ccccc4)c3c2C)cc1C=O`, the inhibition was -23.6% (inactive). In the case of `Nc1ccccc1SC(C[N+](=O)[O-])c1ccccc1` (stereo not given), the inhibition was 59.3% (active). The same measure for `CCOc1ccc(/C=N/NC(N)=S)cc1`: -25.2% (inactive); for `CCN(/N=C/c1ccccc1)c1cc(=O)n(C)c(=O)[nH]1`: 19.2% (inactive). The same measure for `Cc1cc2oc(=O)cc(CN3CCN(S(=O)(=O)c4cccs4)CC3)c2cc1C(C)C`: -1.14% (inactive); for `CC(C)CCn1cnc2c1c(=O)n(CC(=O)NC(N)=O)c(=O)n2Cc1ccccc1`: 2.63% (inactive); for `O=C(CN1CCSCC1)N/N=C/c1ccc(F)cc1F`: -5.91% (inactive).

`CC1CC(=O)Nc2ccccc2N1S(=O)(=O)c1cccs1` (stereo not given): the inhibition is 5.91% (inactive). With `CCCCn1c(N)c(N(CCC(C)C)C(=O)c2ccc([N+](=O)[O-])o2)c(=O)[nH]c1=O`, the inhibition was -3.66% (inactive). With `COc1ccc(C(=O)Nc2ccccc2C(=O)N/N=C/c2ccccc2OC)cc1`, the inhibition was 64.2% (active). With `CCN1C(=NCC(C)C)N[C@@H](CCc2ccccc2)[C@H](C(=O)NCC(C)C)[C@H]1C`, the inhibition was -3.76% (inactive). The same measure for `CCCC1CCC(=NNC(=S)NCCc2ccccc2)CC1` (stereo not given): -23.1% (inactive); for `COc1cccc(-n2cc3c(c2-c2ccccc2)c(=O)n(C)c(=O)n3C)c1`: -0.343% (inactive); for `Cn1c(=O)c2c(SCC(=O)NCC3CCCO3)nc(CC(C)(C)C)nc2n(C)c1=O` (stereo not given): 20.8% (inactive). The same measure for `O=C(/C=C/c1cccs1)c1cc(Cl)ccc1OC(=O)N1CCOCC1`: 52.9% (active). In the case of `CN(c1ccc(OCC(=O)NC2=NCCS2)cc1)S(=O)(=O)c1ccc(F)cc1` it was -18.2% (inactive); in that of `CCO/C=C1\C(=O)N(c2ccc(OCC)cc2)C(=O)c2ccccc21`, 1.43% (inactive); in that of `O=[N+]([O-])c1cc(C(F)(F)F)ccc1NCCc1ccncc1`, 6.18% (inactive). Turning to `Cc1nc2cc(C(F)(F)F)ccc2n1CCNc1nc(-c2cc(Cl)c(N)c(Cl)c2)cs1`, the inhibition is 3.25% (inactive). Consider `Cc1ccc(N2C(=O)CC(NCc3ccc4c(c3)OCO4)C2=O)cc1Cl` (stereo not given), for which the inhibition is 9.87% (inactive). The same measure for `CC(C)c1ccc(NC(=S)NC2CC3C=CC2C3)cc1` (stereo not given): 41.7% (active).

As for `C=CCn1c(C2CC(=O)N(c3ccc(C)cc3)C2)nc2ccccc21` (stereo not given), the inhibition was 0.772% (inactive). The same measure for `O=C(N/N=C/c1ccc(Cl)cc1)c1nc2ccc([N+](=O)[O-])cc2c(=O)[nH]1`: -0.404% (inactive); for `Cn1nccc1/C=N\NC(=O)c1ccc(Cl)cc1`: -2.29% (inactive). For the molecule `c1ccc(-c2nnc3n2NC(c2ccc4c(c2)OCO4)S3)cc1` (stereo not given), the inhibition was 57.8% (active).

With `CCOc1ccccc1Oc1cn[nH]c1-c1ccc(OC)cc1O`, the inhibition was -79.8% (inactive).

As for `CC(=O)Nc1ccc(Nc2c([N+](=O)[O-])cc(S(C)(=O)=O)cc2[N+](=O)[O-])cc1`, the inhibition is -6.6% (inactive). In the case of `COc1ccc2c(c1)cc1n2CCN=C1NN` it was 76.6% (active). As for `COc1ccc(-c2oc3ncnc(NCCCO)c3c2-c2ccc(OC)cc2)cc1`, the inhibition is 17.8% (inactive). In the case of `CCSc1ncnc2c(C#N)c3n(c12)CCCCC3` it was -29.8% (inactive); in that of `COc1ccc(C(=O)COC(=O)c2ccc([N+](=O)[O-])s2)cc1OC`, 60.6% (active). Take `O=Cc1c(N2CCN(c3cccc(Cl)c3)CC2)nc2ccccn2c1=O`: the inhibition is 40.1% (active).

For the molecule `O=C(CCC(=O)N1CCN(S(=O)(=O)c2ccccc2)CC1)NC1CCCc2ccccc21` (stereo not given), the inhibition was 8.6% (inactive). For the molecule `CCOC(=O)c1cn[nH]c1NC(=S)Nc1ccccc1`, the inhibition was -4.24% (inactive). In the case of `COc1ccccc1NC(=O)CSc1nnc(Cn2nnc(-c3ccccc3)n2)n1-c1ccccc1` it was 6.08% (inactive).

As to `Cc1csc(CN(C)C(=O)CC2C(=O)NCCN2CC(C)(C)C)n1` (stereo not given), the inhibition was -12.9% (inactive). The same measure for `COc1ccc(C(=O)Nc2cc(C)c(NC(=O)c3ccccc3OC)cn2)cc1`: 14.6% (inactive); for `CCOc1ccccc1NC(=S)NC(=O)CCc1ccccc1`: 11.7% (inactive); for `N/C(=N\OC(=O)CCCC(=O)O)c1ncc(C(F)(F)F)cc1Cl`: -12.6% (inactive).

Regarding `COc1cccc(CNC(C)C(=O)Nc2ccc(S(=O)(=O)N3CCCC3)cc2)c1` (stereo not given), the inhibition was 18.4% (inactive).

As to `COc1ccc(C2=NS(=O)(=O)N(C)C(C(=O)NC(C)c3ccccc3)=C2)cc1` (stereo not given), the inhibition is -4.03% (inactive). In the case of `COc1ccc(Nc2oc(-c3ccccc3Cl)nc2C#N)cc1` it was 13.8% (inactive); in that of `Cn1cnnc1SCC(=O)Nc1ccc(N2CCOCC2)cc1`, -21.6% (inactive). The same measure for `COc1cccc(N2CC(NS(=O)(=O)c3ccc(Cl)cc3)CC2=O)c1` (stereo not given): -3.31% (inactive); for `CC1=C/C(=N\OS(=O)(=O)c2ccccc2)C=CC1=O`: 69.4% (active); for `CC(C)c1nc(SCC(=O)Nc2cccc(C(=O)O)c2)c2c3c(sc2n1)CCCC3`: 6.83% (inactive). For `Cn1c2c(c(=O)n(C)c1=O)C(c1cccc([N+](=O)[O-])c1)Nc1ccccc1O2` (stereo not given), the inhibition is -3.02% (inactive). Turning to `CN(C)c1ccnc2sc(C(=O)c3ccccc3)c(N)c12`, the inhibition is 40.4% (active).

Take `CNS(=O)(=O)c1ccc(NC(=O)C2CC(=O)N(c3ccc(Cl)cc3)C2)cc1` (stereo not given): the inhibition is -1.17% (inactive). On to `COc1ccc(-n2cnc3cc(NCc4ccco4)ccc32)cc1`, for which the inhibition was 35.3% (inactive). Turning to `N/C(=N\OC(=O)CCc1ccccc1)c1ccc(Cl)cc1`, the inhibition is 57.5% (active). The same measure for `Cc1nnc(-c2ccc(Oc3ccc(C)c(C)c3)c([N+](=O)[O-])c2)o1`: 17.1% (inactive); for `Cc1ccc(SCC(=O)NNC(=O)c2ccc(S(C)(=O)=O)cc2)cc1`: 2.08% (inactive); for `C=CCNC(=S)NNC(=O)c1ccc(Br)o1`: -5.99% (inactive). In the case of `O=C(CSc1cccc[n+]1[O-])c1ccc(-c2ccccc2)cc1` it was 42% (active); in that of `CC(=O)Nc1ccc(S(=O)(=O)N(C)CC(=O)NCCC2=CCCCC2)cc1`, 3.82% (inactive); in that of `COc1cc(C=NNC(=O)c2cccnc2)ccc1OC(=O)c1ccccc1F`, 7.06% (inactive). For `COC(=O)c1sc(-c2ccc(C(C)(C)C)cc2)cc1NC(=O)/C=C/C(=O)O`, the inhibition was -5.28% (inactive). The same measure for `CCOc1ccc(CN2CCN(Cc3c[nH]c4ccccc34)CC2)cc1`: -10.6% (inactive). As for `CCN(C[C@H]1N[C@@](CC)(C(=O)OC)[C@H]2C(=O)N(Cc3ccccc3)C(=O)[C@@H]12)S(=O)(=O)c1ccc(C(F)(F)F)cc1`, the inhibition is 12.3% (inactive). In the case of `COc1ccc(S(=O)(=O)NC(C)c2ccccc2)cc1C(=O)N1CCCCC1` (stereo not given) it was 13.1% (inactive).

Regarding `Oc1ccccc1-c1cc(-c2ccc(Cl)cc2)n[nH]1`, the inhibition was 53.8% (active). Regarding `O=C(Nc1ccc2oc(-c3ccccc3F)nc2c1)c1ccco1`, the inhibition was 67.2% (active).

Take `CC(C)(C)C(=O)c1cnc(Nc2ccccc2)s1`: the inhibition is 45.4% (active). On to `O=C1CC(N2CCN(c3ccc(F)cc3)CC2)C(=O)N1c1ccccc1` (stereo not given), for which the inhibition is -7.52% (inactive).

`CCOc1cc(-c2cc(-c3ccc(OC)cc3)nc(N)c2C#N)ccc1O`: the inhibition was 34% (inactive). For `CCCc1[nH]nc2c1C(c1ccc(OC)c(Cn3nc(C)c(Br)c3C)c1)C(C#N)=C(N)O2` (stereo not given), the inhibition was 3.67% (inactive).

With `CC1CCCN(c2ccc(C(=O)NCCc3ccccc3)cn2)C1` (stereo not given), the inhibition was 20.8% (inactive). On to `O=C(Cn1c(N2CCN(C/C=C/c3ccccc3)CC2)nc2ccccc21)c1ccccc1`, for which the inhibition is 30.9% (inactive). Turning to `CC1=NNC(=O)C1Cc1c(Cl)cccc1Cl` (stereo not given), the inhibition is 13.4% (inactive). On to `COc1ccc2oc(=O)cc(CN3CCOCC3)c2c1`, for which the inhibition is -8.83% (inactive). For the molecule `O=C(NCc1ccccc1Cl)C1CCCO1` (stereo not given), the inhibition was 12.6% (inactive). As to `Cc1nn(Cc2ccc(F)cc2)c(C)c1NC(=O)c1cccnc1Cl`, the inhibition was -10.4% (inactive). Turning to `COc1cccc(OCC(O)CNC(=O)c2oc3c(C)c(C)ccc3c2C)c1` (stereo not given), the inhibition was -2.72% (inactive). Take `c1ccc2c(NCC3CCCO3)nc(-c3ccncc3)nc2c1` (stereo not given): the inhibition was 19.5% (inactive).
